The campaign covered roughly 16,000 compounds. About 5,700 (36%) were called active. Roughly 24% stayed inconclusive and do not appear here. The list shows a part of the results. Values without a mark were called inactive. The call rests on the fitted dose curve; in most records, active means well fitted curve in the direction sought with a large enough effect; inconclusive means small, poorly fitted or top-dose-only effect, or effect the other way; inactive means no such curve, though single readings can be large or run the other way.
On the % scale 0 is the no-effect control and ±100 the full control effect.

The experiment deals with Cytochrome P450 1A2 (Homo sapiens) (UniProt P05177). Description: Cytochrome panel assay with activity outcomes. To be noted: recombinant CYP, pro-luciferin dealkylation, luminescence, p450-cyp1a2; series mostly up to 57.1 µM; activity, negative = inhibition: at the top concentration.
Sequence of Cytochrome P450 1A2 (Homo sapiens) (P05177 whole entry, looked up): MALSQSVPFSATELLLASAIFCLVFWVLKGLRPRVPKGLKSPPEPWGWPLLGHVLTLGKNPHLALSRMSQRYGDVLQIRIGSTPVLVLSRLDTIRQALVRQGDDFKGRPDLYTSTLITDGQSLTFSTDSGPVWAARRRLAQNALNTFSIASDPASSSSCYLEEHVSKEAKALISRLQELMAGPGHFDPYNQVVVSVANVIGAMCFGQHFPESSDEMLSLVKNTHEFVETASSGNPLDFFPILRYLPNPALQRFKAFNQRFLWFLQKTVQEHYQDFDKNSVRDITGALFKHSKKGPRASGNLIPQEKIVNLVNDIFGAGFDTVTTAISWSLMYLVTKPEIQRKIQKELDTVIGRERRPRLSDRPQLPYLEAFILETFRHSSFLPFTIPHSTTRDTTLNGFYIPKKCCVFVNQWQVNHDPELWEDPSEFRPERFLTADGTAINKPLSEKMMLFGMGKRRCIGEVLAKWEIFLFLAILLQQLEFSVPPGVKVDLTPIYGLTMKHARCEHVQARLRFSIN
On to `Cc1ccc(NC(=S)N2CCN(C3CCCCC3)CC2)cc1`, for which the “activity, negative = inhibition” value was -15.9%.
Still for that read-out and setting: then `O=C(O)/C=C\c1ccc(O)c(O)c1`, with 0.538% [at 25.6 µM].
The same measure, in the same setting: then `CCc1ccc(NC(=O)C2CCN(S(=O)(=O)c3c(C)[nH]c(=O)[nH]c3=O)CC2)cc1`, with -6.06%.
In the case of `COc1c(Cl)cc(Cl)cc1CNCCNCC(C)O` (stereo not drawn), the AC50 was 11.2 µM (active).
On to `CCn1c(=O)[nH]c2cc(Cl)c(Cl)cc21`, for which the AC50 is 0.251 µM (active).
Take `O=C(CN1CCN(Cc2ccccc2)CC1)c1ccc(Br)cc1`: the “activity, negative = inhibition” value is -14.4%.
The same measure, in the same setting: then `CN(C)c1cc[n+](CC(=O)Nc2cc(C(F)(F)F)ccc2Cl)cc1`, with -18.9%.
`O=S(=O)(c1ccccc1)N1CCC2(CCN(Cc3nccs3)CC2)CC1`: the “activity, negative = inhibition” value was 1.6%.
The same measure, in the same setting: the figure for `CCOCCCNC(=O)CCS(=O)(=O)Cc1ccc(C)cc1` is -7.44%.
On to `Cc1nc2cnc(N(C)C)nc2n(CCC#N)c1=O`, for which the AC50 is 10 µM (active).
As to `CCn1c(Cc2ccccc2)nnc1SCC(=O)NC(C)(C)C`, the “activity, negative = inhibition” value is -26.9%.
Turning to `CCSc1nc2c(c(=O)[nH]1)C(c1ccccn1)C1=C(CC(C)(C)CC1=O)N2` (stereo not drawn), the “activity, negative = inhibition” value was -27.4%.
On the same count and under the same terms, the figure for `N#Cc1ccc(C(=O)Nc2ccc(N3CCN(C(=O)c4ccco4)CC3)cc2)c(F)c1` is 21.3%.
Regarding `COc1nc(N)nc2c1ncn2[C@@H]1C[C@H](O)[C@@H](CO)O1`, the activity, negative = inhibition is -7.83% [at 11.4 µM].
In the case of `Cn1c(=O)c2[nH]c(C3CCCC3)nc2n(C)c1=O`, the AC50 is 12.6 µM (active).
Same read-out and setting: the figure for `Cc1ccc(C(=O)O/N=C\c2ccc(N3CCCCC3)c([N+](=O)[O-])c2)cc1` is 0.251 µM (active); for `N#Cc1ccccc1NC(=O)Nc1cccs1` it is 7.08 µM (active); for `CN(C)c1ccc(-c2ccc3ncnc(NC4CC4)c3c2)cc1` it is 0.2 µM (active).
As to `Cc1c(Cl)c([N+](=O)[O-])nn1Cc1ccc(C(=O)N/N=C\c2cccc(Br)c2)o1`, the concentration at half-maximal activity (AC50) was 3.16 µM (active).
Same read-out and setting: then `CN(C)CCNC(=S)Nc1cccc(Cl)c1`, with “inactive”.
For `CCCN(C(=S)Nc1ccccc1)C1CCS(=O)(=O)C1` (stereo not drawn), the “activity, negative = inhibition” value was -20.8%.
For `N#CCCn1cc(/C=N/O)c(-c2ccc(Cl)cc2)n1`, the AC50 was 0.891 µM (active).
With `CS(=O)(=O)N1CCC2(CCN(C(=O)Nc3cccc(F)c3)CC2)CC1`, the “activity, negative = inhibition” value was -12.6%.
The same measure, in the same setting: the figure for `Cc1ccc(S(=O)(=O)CCc2nnc(NC(=O)COc3cccc(C)c3)s2)cc1` is 7.38%; for `C[C@@H](COc1ccc(/C=C\c2ccccc2)cc1)[N+](C)(C)C` it is -18.1%.
Take `CCOC(=O)Nc1ccc(C(=O)Oc2ccccc2)c(O)c1`: the AC50 was 3.16 µM (active).
The same measure, in the same setting: then `CC(=O)c1ccc(OC(=O)C2c3ccccc3Oc3ccccc32)cc1`, with 4.47 µM (active).
For `CCOC(=O)C1=C[C@@]2(CC)CCCN3CCc4c(n1c1ccccc41)[C@H]32`, the activity, negative = inhibition is -14.8% [at 25.6 µM].
The same measure, in the same setting: the figure for `C/C(CCC(=O)OC[C@@H]1O[C@H](C#Cc2ccccc2)C=C[C@@H]1Oc1ccc(C)cc1)=N/OC[C@@H](O)[C@H]1O[C@H]2OC(C)(C)O[C@H]2[C@@H]1O` is 2.38% [at 11.4 µM].
With `Cc1noc(C)c1C(=O)N1CCC2(CC1)CN(c1ncccn1)C2`, the “activity, negative = inhibition” value is 13.8%.
Same read-out and setting: then `COC(=O)N1CCC2(CC1)CN(c1cccc(-c3ccccc3)c1)C2`, with 2.46%.
On to `CC(C)OC(=O)CSc1nc(-c2ccc(F)cc2)nc2ccc(F)cc12`, for which the AC50 is 1.12 µM (active).
In the case of `CCN1C(=O)[C@H]2[C@H]3[C@H](O)[C@H](O)C/C(=N/OC)[C@@H]3CC[C@@H]2C1=O`, the activity, negative = inhibition is -3.89% [at 11.4 µM].
The same measure, in the same setting: then `CCCC1(C(=O)OC)C=C2C(=C(C(C)C)C(=O)C2C)CN1` (stereo not drawn), with -20.3%.
For the compound `Nc1ncc(-c2ccccc2)n1CC1CCCO1` (stereo not drawn), the AC50 was 15.8 µM (active).
Still for that read-out and setting: then `Cc1cccc2c1OCC/C2=N\NC(=O)COc1ccccc1`, with 2.51 µM (active); and `CSc1ccc(CNc2ccccc2)cc1`, with 25.1 µM (active).
Consider `c1ccc(C2=NN[C@@H]3c4ccccc4-c4ccccc4N3C2)cc1`, for which the AC50 is 0.2 µM (active).
For the compound `CSc1ccc(C#N)cc1NC(=O)c1cccc(Cl)c1`, the AC50 is 6.31 µM (active).
For `CCOc1ccc(CCNC(=O)C2CCN(S(=O)(=O)CC)CC2)cc1OCC`, the “activity, negative = inhibition” value is -18.3%.
As for `CCOC(=O)C(NC(C)=O)C(=O)O` (stereo not drawn), the “activity, negative = inhibition” value is 16.6%.
Same read-out and setting: then `O=C(O)CN=C1NC2(CCCC2)Cc2ccccc21`, with 3.63%.
Take `CO[C@@H]1COC(=O)CC=C[C@@H](C)[C@@H]2C=C[C@H](O)[C@@H](COC(=O)C/C=C\[C@H]1C)O2`: the “activity, negative = inhibition” value was -1.42% [at 11.4 µM].
The same measure, in the same setting: then `CC(=O)OC[C@@H]1O[C@@H](O/N=C2/C[C@@H](O)[C@@H](O)[C@@H]3[C@@H]4C(=O)N(C(C)(C)C)C(=O)[C@H]4CC[C@@H]23)[C@H](OC(C)=O)[C@H](OC(C)=O)[C@@H]1OC(C)=O`, with -1.47% [at 11.4 µM].
Regarding `Cc1ccccc1C(=N)c1ccccc1Cc1cccc2ccccc12`, the “activity, negative = inhibition” value is -17.6% [at 2.29 µM].
In the case of `O=C(CCc1nc(-c2ccccc2)no1)NCCc1ccccc1`, the AC50 is 2.82 µM (active).
For the compound `O=C1Nc2ccc(F)cc2C12SCCS2`, the AC50 was 15.8 µM (active).
On the same count and under the same terms, the figure for `COC(=O)C1=C(NC(=O)c2cccs2)CCS1` is 2.51 µM (active).

In general, AC50 refers to the concentration at which the activity in the assay is half-maximal.

Source of the values: PubChem BioAssay AID1851 (National Center for Advancing Translational Sciences (NCATS), 2009).
